Measured values published in the supplement of paper PMC6555819.

Test system: VDR:RXRa (NR concentration 270 nM, RXRa partner concentration 90 nM)
Assay: PBM binding z-score (relative to random genomic background probes); higher = stronger binding; sequences stand for … in GC…GCGATTGACAGCGTAGAATGAAGG
Description: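 Protein-binding microarray (Agilent 4x180K custom design, double-stranded 60-nt probes: 5' GC cap, 34-nt variable region, 24-nt constant primer region; full probe sequence given). Purified or IVT nuclear receptor:RXRα heterodimers (3:1 NR:RXRα, mostly 270:90 nM) or homodimers were incubated for 1 h in PBS with 2% milk and no ligand, then detected with Alexa488 antibodies. Fluorescence from o1-orientation probes (~5 replicates averaged) was converted to z-scores against 500 random hg19 background probes. Variable regions are seed direct-repeat (DR0–DR5) sites, all their single-nucleotide variants and half-site ablations.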

Sequence	PBM binding z-score
ACTAGCAGGCCAAGTTTGGGTCAGTCAAACAAAG	0.056
AGAATGAGGTTACCAAAGACCAGGGAAACGCTTG	1.32
CCGACTGGGGCAGAAATGTTACCATACCATCCGG	-0.557
TCTTGTAGATCAATAGAGGTTCAGAAAGTGCGCT	1.65
CGAACTAAGTCAGAACAGGACAGTGAAGGATGAT	-0.25
TCATATAGGTAAAGGTGAAGGTCGAACGATATGA	1.63
GCTATTAGTTCAAAGGGCAACCGAATGATTCTCG	2.63
CCTAGCAGGCTAATCTGGGTCACTCAAGGCTTGA	0.385
CTCGAAAGGTCGGTGGAGGTGAGTATACGGATAA	1.79
AACGAAAGGTCGAGGTGAGTATAGAGAAAGGGAA	2.85
CCTAGTTGGTTAAGGTCACACACGCTATAGGTAC	4.4
TCTAGTTGGTCACGGAGGTCACACTCGACGGGTA	5.86
CCTCGGAGGACAACAGGAGGTCCGAGCTGCCAGA	-0.665
CCTGCTAGGTCATGGCCAGCTAATCTACAGTATG	1.43
CCTACTGGGCCAACGTCATTGATCAGTCAAAGCA	-0.476
CCGACTGGGGCCTAAGGTTACCATAAGCCAGCCC	-0.158
TTACCAAGGTGAAAGGTGGTTGATGCACGCCTTG	0.184
CGAACGAGGGCATGTGTTGATAGCAAATGCCGAT	0.931
CCTAGCAGGCCAATCTGGGTCCCTCAAGGCTTGA	-0.831
ATATGTCGGTTATCGGGTCATTCAGTTTGCGCAT	4.84

Sequence	PBM binding z-score
TCTAGTTGGTCACAGGTCACACACTCGAAATGCG	2.95
TCGAGTAGGTTACCAATGGGGCATTTAGCTTTCT	0.185
ACTATTAGTTGAGACGAGGACAACCGATAGGTTG	0.286
TATACAGGGTCAAGGGCCAGAGTACGAATGTCGA	4.43
AATACAGGGTCACTATGCCAGAGTAGGTACGAAT	3.91
GGAACGAGGGCATTCGAGTGGATAGCATGGCGAT	1.32
CAAACTAGGTCCAAGGTCAAAGTCGAGCCAACCA	4.04
ATTAGCAGGCCAAGTTTGGGTCACTCAAACAAAG	0.833
CCTGCCAGGTCATGGTCAGCTAATCTACAGTATG	2.65
AGAATCAGGTTACCAAAGATCAGGGAAACGCTTG	-0.0357
TCTTGTAGATCAGGCAGGTTAAGAAAGCCTGAGT	0.268
CCGACTGGGGCATAAGGTTAACATAAGCCAGCCC	0.684
AATACAGGGTAATCGTAGGCCAGAGTACGCACAG	0.0104
TCTTTTAGATCAATAGAGGTTAAGAAAGTGCGCT	2.22
CAAACTAGGTCACACAGGTCAAAGTCCGTGCGTA	6.73
CGTTAAAGTTCAAGGTAACGTAACAGAAAGCAGC	3.02
CCTACTGGGCCAAAAAGGTCATTGGTGCCGATAA	5.2
CCTTACGGGTCGCGAGGTTATAGCACGACGAGCG	2.88
ACTAGTTGGTCAGCGGAGGTCACACACAATTCGG	3.98
ACCGAAAGGTCGTGAGGTGAGTATACAGAAAGGC	3.62
